In PubChem BioAssay (NCATS):
Records with an inconclusive call do not appear. Activity calls are given as the source filed them. Calls follow the shape of the dose curve; as a rule, active = well fitted curve in the direction sought with a large enough effect; inconclusive = small, poorly fitted or top-dose-only effect, or another doubt; inactive = no such curve, though single readings can be large; an effect the other way counts as inactive or inconclusive.

Tests used:
[1] = qHTS profiling for inhibitors of Plasmodium falciparum proliferation (AID 504749);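 also: 0% = DMSO vehicle and full inhibition = artemisinin control; nearly all actives have a fitted effect of over 60% in size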; conditions: P. falciparum in erythrocytes, SYBR Green DNA, 72 h, at 28.7 µM (top of the series)
Summary of the method: (§1)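 Readout was DNA-dye fluorescence from lysed cultures, ex 485/em 535 nm. Parasitized red cells had grown 72 h with compound; data scaled between 0.29 uM artemisinin and DMSO wells and corrected using vehicle-only plates.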

3D7 = experiment: as above; conditions: P. falciparum in erythrocytes, SYBR Green DNA, 72 h; series mostly up to 28.7 µM
Summary of the method: as §1

AA1029 = experiment: as above; conditions: P. falciparum in erythrocytes, SYBR Green DNA, 72 h; series mostly up to 28.7 µM
Summary of the method: as §1

AS120 = experiment: as above; conditions: P. falciparum in erythrocytes, SYBR Green DNA, 72 h; series mostly up to 28.7 µM
Summary of the method: as §1

ATS189 = experiment: as above; conditions: P. falciparum in erythrocytes, SYBR Green DNA, 72 h; series mostly up to 28.7 µM
Summary of the method: as §1

C2A = experiment: as above; conditions: P. falciparum in erythrocytes, SYBR Green DNA, 72 h; series mostly up to 28.7 µM
Summary of the method: as §1

CP191 = experiment: as above; conditions: P. falciparum in erythrocytes, SYBR Green DNA, 72 h; series mostly up to 28.7 µM
Summary of the method: as §1

CP215 = experiment: as above; conditions: P. falciparum in erythrocytes, SYBR Green DNA, 72 h; series mostly up to 28.7 µM
Summary of the method: as §1

CP217 = experiment: as above; conditions: P. falciparum in erythrocytes, SYBR Green DNA, 72 h; series mostly up to 28.7 µM
Summary of the method: as §1

CP238 = experiment: as above; conditions: P. falciparum in erythrocytes, SYBR Green DNA, 72 h; series mostly up to 28.7 µM
Summary of the method: as §1

CP247 = experiment: as above; conditions: P. falciparum in erythrocytes, SYBR Green DNA, 72 h; series mostly up to 28.7 µM
Summary of the method: as §1

CP252 = experiment: as above; conditions: P. falciparum in erythrocytes, SYBR Green DNA, 72 h; series mostly up to 28.7 µM
Summary of the method: as §1

CP256 = experiment: as above; conditions: P. falciparum in erythrocytes, SYBR Green DNA, 72 h; series mostly up to 28.7 µM
Summary of the method: as §1

CP286 = experiment: as above; conditions: P. falciparum in erythrocytes, SYBR Green DNA, 72 h; series mostly up to 28.7 µM
Summary of the method: as §1

CP291 = experiment: as above; conditions: P. falciparum in erythrocytes, SYBR Green DNA, 72 h; series mostly up to 28.7 µM
Summary of the method: as §1

CP325 = experiment: as above; conditions: P. falciparum in erythrocytes, SYBR Green DNA, 72 h; series mostly up to 28.7 µM
Summary of the method: as §1

HB3 = experiment: as above; conditions: P. falciparum in erythrocytes, SYBR Green DNA, 72 h; series mostly up to 28.7 µM
Summary of the method: as §1

[2] = target: Alpha-galactosidase (Coffea arabica) (UniProt Q42656); experiment: Counterscreen for Glucocerebrosidase Inhibitors: qHTS Assay for Coffee Bean alpha-Galactosidase at pH 4.5 (AID 957);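 also: plate controls were enzyme alone for no effect and no enzyme for full effect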
Summary of the method: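 Green coffee bean enzyme (2 nM final) was incubated with compounds (0.7 nM to 77 uM) and 4-methylumbelliferyl alpha-D-galactopyranoside (80 uM final) in 50 mM citric acid, 0.005% Tween-20, pH 4.5, 20 min at room temperature; AC50 from Hill fits.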

[3] = target: Alpha-galactosidase (Coffea arabica) (UniProt Q42656); experiment: Counterscreen for Glucocerebrosidase Inhibitors: qHTS Assay for Coffee Bean alpha-Galactosidase at pH 5.9 (AID 998);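 also: plate controls were uninhibited enzyme for no effect and no-enzyme basal signal for full effect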
Summary of the method: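 Green coffee bean enzyme (2 nM) with 4-methylumbelliferyl alpha-D-galactopyranoside (80 uM) in 50 mM citric acid, 0.005% Tween-20, pH 5.9, 20 min at room temperature; compounds 0.7 nM–77 uM. Stopped at pH 10, fluorescence Ex365/Em440; Hill-fit AC50.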

Chain of Alpha-galactosidase (Coffea arabica) (Q42656 whole entry, looked up): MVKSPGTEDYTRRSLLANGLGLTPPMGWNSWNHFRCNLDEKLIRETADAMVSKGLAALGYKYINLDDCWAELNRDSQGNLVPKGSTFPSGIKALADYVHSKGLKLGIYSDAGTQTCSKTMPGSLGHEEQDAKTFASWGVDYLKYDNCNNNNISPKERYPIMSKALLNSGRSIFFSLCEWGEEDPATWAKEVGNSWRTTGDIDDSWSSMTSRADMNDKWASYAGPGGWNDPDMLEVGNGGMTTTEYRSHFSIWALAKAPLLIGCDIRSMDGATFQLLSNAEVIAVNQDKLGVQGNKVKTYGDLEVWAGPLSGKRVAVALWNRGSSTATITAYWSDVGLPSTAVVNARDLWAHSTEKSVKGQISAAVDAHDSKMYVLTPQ

C[C@H](N)Cc1ccccc1
inactive: activity, negative = inhibition ([1]; parasite line A) -1.91% | activity, negative = inhibition ([1]; parasite line B) -0.429% | Potency (3D7) | Potency (AA1029) | Potency (AS120) | Potency (ATS189) | Potency (C2A) | Potency (CP191) | Potency (CP215) | Potency (CP217) | Potency (CP238) | Potency (CP247) | Potency (CP252) | Potency (CP256) | Potency (CP286) | Potency (CP291) | Potency (CP325) | Potency (HB3)

CC[C@@H](CO)Nc1nc(NCc2ccccc2)c2ncn(C(C)C)c2n1
inactive: outcome [2] | outcome [3]

CC1OC(O[C@H]2C[C@@H](O)[C@]3(CO)[C@@H]4C(CC[C@]3(O)C2)[C@@]2(O)CC[C@H](C3=CC(=O)OC3)[C@@]2(C)C[C@H]4O)C(O)C(O)C1O (some centres undefined)
inactive: activity, negative = inhibition ([1]; parasite line A) -8.52% | activity, negative = inhibition ([1]; parasite line B) -0.0666% | Potency (3D7) | Potency (AA1029) | Potency (AS120) | Potency (ATS189) | Potency (C2A) | Potency (CP191) | Potency (CP215) | Potency (CP217) | Potency (CP238) | Potency (CP247) | Potency (CP252) | Potency (CP256) | Potency (CP286) | Potency (CP291) | Potency (CP325) | Potency (HB3)

Cc1ccc2c(c1)[C@@H]1CN(C)CC[C@H]1N2
inactive: activity, negative = inhibition ([1]; parasite line A) 6.31% | activity, negative = inhibition ([1]; parasite line B) 11.3% | Potency (3D7) | Potency (AA1029) | Potency (AS120) | Potency (ATS189) | Potency (C2A) | Potency (CP191) | Potency (CP215) | Potency (CP217) | Potency (CP238) | Potency (CP247) | Potency (CP252) | Potency (CP256) | Potency (CP286) | Potency (CP291) | Potency (CP325) | Potency (HB3)

C=C1Nc2ccccc2C(=O)N1c1ccccc1C
inactive: activity, negative = inhibition ([1]; parasite line A) -20.1% | activity, negative = inhibition ([1]; parasite line B) -23.4% | Potency (3D7) | Potency (AA1029) | Potency (AS120) | Potency (ATS189) | Potency (C2A) | Potency (CP191) | Potency (CP215) | Potency (CP217) | Potency (CP238) | Potency (CP247) | Potency (CP252) | Potency (CP256) | Potency (CP286) | Potency (CP291) | Potency (CP325) | Potency (HB3)

CC12CCC3C4CCC(=O)C(O)=C4CCC3C1CCC2OC(=O)CCC1CCCC1 (centres undefined)
inactive: activity, negative = inhibition ([1]; parasite line A) -6.44% | activity, negative = inhibition ([1]; parasite line B) -4.5% | Potency (3D7) | Potency (AA1029) | Potency (AS120) | Potency (ATS189) | Potency (C2A) | Potency (CP191) | Potency (CP215) | Potency (CP217) | Potency (CP238) | Potency (CP247) | Potency (CP252) | Potency (CP256) | Potency (CP286) | Potency (CP291) | Potency (CP325) | Potency (HB3)

Cc1cc(C)cc(C(=O)OC2CC3CCC(C2)N3C)c1 (centres undefined)
inactive: activity, negative = inhibition ([1]; parasite line A) -5.04% | activity, negative = inhibition ([1]; parasite line B) 8.93% | Potency (3D7) | Potency (AA1029) | Potency (AS120) | Potency (ATS189) | Potency (C2A) | Potency (CP191) | Potency (CP215) | Potency (CP217) | Potency (CP238) | Potency (CP247) | Potency (CP252) | Potency (CP256) | Potency (CP286) | Potency (CP291) | Potency (CP325) | Potency (HB3)

CC(Cc1ccccc1)N(C)C (centres undefined)
inactive: activity, negative = inhibition ([1]; parasite line A) 9.11% | activity, negative = inhibition ([1]; parasite line B) 11.3% | Potency (3D7) | Potency (AA1029) | Potency (AS120) | Potency (ATS189) | Potency (C2A) | Potency (CP191) | Potency (CP215) | Potency (CP217) | Potency (CP238) | Potency (CP247) | Potency (CP252) | Potency (CP256) | Potency (CP286) | Potency (CP291) | Potency (CP325) | Potency (HB3)

CN1C2CCC1C(C(=O)O)C(OC(=O)c1ccccc1)C2 (centres undefined)
inactive: activity, negative = inhibition ([1]; parasite line A) 9.89% | activity, negative = inhibition ([1]; parasite line B) 6.56% | Potency (3D7) | Potency (AA1029) | Potency (AS120) | Potency (ATS189) | Potency (C2A) | Potency (CP191) | Potency (CP215) | Potency (CP217) | Potency (CP238) | Potency (CP247) | Potency (CP252) | Potency (CP256) | Potency (CP286) | Potency (CP291) | Potency (CP325) | Potency (HB3)

[S]=[Sb][S][Sb]=[S]
inactive: activity, negative = inhibition ([1]; parasite line A) 8.49% | activity, negative = inhibition ([1]; parasite line B) 1.29% | Potency (3D7) | Potency (AA1029) | Potency (AS120) | Potency (ATS189) | Potency (C2A) | Potency (CP191) | Potency (CP215) | Potency (CP217) | Potency (CP238) | Potency (CP247) | Potency (CP252) | Potency (CP256) | Potency (CP286) | Potency (CP291) | Potency (CP325) | Potency (HB3)
